The panel holds about 79,000 compounds, 15% with a hit somewhere; the sample as a whole holds those more often. Activity calls are given as the source filed them. Cut-off read from the data, not from the text of the source: active = growth inhibition above about 70%; inactive = the rest.

The assay can be described thus: NCI Yeast Anticancer Drug Screen. Data for the mlh1 rad18 strain (AID 175). To be noted: S. cerevisiae mlh1 rad18 strain growth inhibition; at 50.0 µM; active compounds read high. In a few lines:
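Cells of a genetically altered yeast strain, deficient in DNA damage repair, were treated with compound. Their growth was then compared with that of vehicle-treated cultures to give inhibition.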
On to `CCOC(=O)/C=C(\CC(=O)OCC)C(=O)OCC`, for which the growth inhibition was 99.3% (active). As for `Cc1cc(Cl)cc2c1NC(=O)C2(O)C(C)C(=O)c1ccc(Cl)cc1` (stereo not given), the figure is 98.8% (active); as for `C=CS(=O)(=O)c1ccc([N+](=O)[O-])cc1`, 99.2% (active); as for `Oc1cc(Br)ccc1/C=N/Nc1ccccn1`, 1.05% (inactive). As for `CC(C)C(CC(C)(C)C)OC(=O)Nc1cccc2ccccc12` (stereo not given), the growth inhibition was 58.1% (inactive).

As to `CC(=O)[O-].O=C(N/N=C/c1ccccc1[O-])c1ccccc1.[Zn+2]`, the growth inhibition was 32% (inactive). In the case of `COc1cc(C2C(C(=O)Nc3ccc(Cl)c(Cl)c3)=C(C)NC(C)=C2C(=O)Nc2ccc(Cl)c(Cl)c2)ccc1O` it was 89.5% (active); in that of `[Ce+3].[Cl-].[O-]/N=C(\c1ccccc1)c1ccccn1.[O-]/N=C(\c1ccccc1)c1ccccn1.[O-]/N=C(\c1ccccc1)c1ccccn1`, 86.2% (active); in that of `CCCCCCCCN1C(=O)c2ccccc2S1(=O)=O`, 76.2% (active). As to `CC(=O)N(C1=C(Cl)C(=O)c2ccccc2C1=O)c1ccc(C)cc1`, the growth inhibition is 99.5% (active). As for `COc1ccc(Cl)c(-c2cc(OC)c(N=N/C(=N/Nc3ccc([N+](=O)[O-])cc3)c3ccc([N+](=O)[O-])cc3)cc2Cl)c1`, the growth inhibition was 76.1% (active).

For the compound `CCOC(=O)CSC(=S)N1CCOCC1`, the growth inhibition was -29.2% (inactive). On to `CC1(C)COC(c2cccc(C(O)c3ccc(Cl)cc3)c2)=N1` (stereo not given), for which the growth inhibition is 54.1% (inactive). `COc1ccc(/C=C/C(C(=O)O)C(=O)O)cc1`: the growth inhibition is 78% (active).

On to `COc1ccc2c(Cc3ccc(O)cc3)cncc2c1O`, for which the growth inhibition was 97.6% (active).

Values taken from PubChem BioAssay (NCI).
